The values below come from PubChem BioAssay AID1345085 (National Center for Advancing Translational Sciences (NCATS), 2018).

SMILES strings stand for the structures. Results filed as inconclusive are left out. Active and inactive are the calls of the source. Calls come from the whole dose curve; as a rule, active = well fitted cell-killing curve with a large enough effect; inconclusive = small, poorly fitted or top-dose-only effect, or effect the other way; inactive = no such curve, though single readings can be large or run the other way.
% is set by controls: 0 for no effect and ±100 for the full control effect; potency is the fitted concentration of half-maximal effect.

The test has as its system Jar. The test is described as follows: Confirmatory qHTS for gynecologic anti-cancer compounds from libraries of approved drugs and bioactive compounds. Note: nearly all actives have a fitted effect of over 55% in size. The conditions noted are these: gynecologic cancer cell panel viability, ATPlite luminescence, 48 h; series mostly up to 57.6 µM. In outline: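 1,000 cells/well; 16 h pre-incubation 37 C, 5% CO2; pin-transferred cpd in DMSO, 11 conc (1:3), 57.5 uM–0.977 nM; 48 h; ATPlite, 15 min RT; luminescence → IC50.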
(In general: In qHTS, concentration-response curves come from the screen itself.)
In the case of `CN1C(=O)C(Cc2c[nH]c3ccccc23)NC1=S` (stereo not drawn), the Potency entry was “inactive”.
For the molecule `Cn1c(=O)c(-c2c(Cl)cccc2Cl)cc2cnc(Nc3cccc(C(=O)O)c3)nc21`, the Potency is 2.43 µM (active).
Still for that read-out and setting: with `COc1ccc(CCC(=O)c2c(O)cc(O[C@@H]3O[C@H](CO)[C@@H](O)[C@H](O)[C@H]3O[C@@H]3O[C@@H](C)[C@H](O)[C@@H](O)[C@H]3O)cc2O)cc1O` the entry was “inactive”.
`S=c1nc[nH]c2nc[nH]c12`: the Potency was 13.7 µM (active).
In the case of `CCOc1cc2ncc(C#N)c(Nc3ccc(F)c(Cl)c3)c2cc1NC(=O)/C=C/CN(C)C`, the Potency is 1.72 µM (active).
With `Nc1ccn([C@@H]2O[C@H](CO)[C@@H](O)C2(F)F)c(=O)n1`, the Potency entry is “inactive”.
Take `NC(=O)c1cccc2cn(-c3ccc([C@@H]4CCCNC4)cc3)nc12`: the Potency result was “inactive”.
For `CCN(CC)CCOc1ccc(/C(=C(\Cl)c2ccccc2)c2ccccc2)cc1`, the Potency was 89.1 µM (active).
Turning to `CCN1CCN(Cc2ccc(-c3cc4c(NC(C)c5ccccc5)ncnc4[nH]3)cc2)CC1` (stereo not drawn), the Potency is 21.7 µM (active).
Take `CCC1=CC2CN(C1)Cc1c([nH]c3ccccc13)[C@@](C(=O)OC)(c1cc3c(cc1OC)N(C)[C@H]1[C@@](O)(C(=O)OC)[C@H](OC(C)=O)[C@]4(CC)C=CCN5CC[C@]31[C@@H]54)C2` (stereo partly drawn): the Potency was 0.133 µM (active).
Regarding `COc1cccc2c1C(=O)c1c(O)c3c(c(O)c1C2=O)C[C@@](O)(C(=O)CO)C[C@@H]3O[C@H]1C[C@H](N)[C@H](O)[C@H](C)O1`, the Potency was 1.72 µM (active).
Regarding `Cn1c(=O)c(F)c(Nc2ccc(I)cc2F)c2c(=O)n(CC(O)CO)cnc21` (stereo not drawn), the Potency entry is “inactive”.
Regarding `COc1ccc2cc3[n+](cc2c1OC)CCc1cc2c(cc1-3)OCO2`, the Potency is 4.32 µM (active).
The same measure, in the same setting: with `Cn1cnc([N+](=O)[O-])c1Sc1ncnc2nc[nH]c12` the figure was 27.3 µM (active); with `COc1cc(Nc2c(C#N)cnc3cc(OCCCN4CCN(C)CC4)c(OC)cc23)c(Cl)cc1Cl`, 24.3 µM (active); with `NC(=O)c1ccc2nc(-c3ccc(Oc4ccc(Cl)cc4)cc3)[nH]c2c1`, 24.3 µM (active).
For `CNc1nccc(-c2cccnc2Oc2cc(C(=O)Nc3cccc(C(F)(F)F)c3)ccc2C)n1`, the Potency was 19.3 µM (active).
As for `Nc1ccc(-c2ccc3ncc4ccc(=O)n(-c5cccc(C(F)(F)F)c5)c4c3c2)cn1`, the Potency was 1.22 µM (active).
For `COc1ccc(-c2ccc3c(N4CCOCC4C)nc(N4CCOCC4C)nc3n2)cc1CO` (stereo not drawn), the Potency entry was “inactive”.
For the molecule `CC[C@]1(O)C[C@H]2CN(CCc3c([nH]c4ccccc34)[C@@](C(=O)OC)(c3cc4c(cc3OC)N(C=O)[C@H]3[C@@](O)(C(=O)OC)[C@H](OC(C)=O)[C@]5(CC)C=CCN6CC[C@]43[C@@H]65)C2)C1`, the Potency was 0.273 µM (active).
For `CCc1c2c(nc3ccc(O)cc13)-c1cc3c(c(=O)n1C2)COC(=O)[C@]3(O)CC`, the Potency is 1.72 µM (active).
In the case of `Cc1ccc(C(=O)Nc2ccc(CN3CCN(C)CC3)c(C(F)(F)F)c2)cc1C#Cc1cnc2[nH]ncc2c1`, the Potency result is “inactive”.
The same measure, in the same setting: with `FC(F)(F)c1ccc(/C=C/c2nc(COc3ccc(CCCCn4ccnn4)cc3)co2)cc1` the figure was 0.0172 µM (active); with `CCC1C(=O)N(C)c2cnc(Nc3ccc(C(=O)NC4CCN(C)CC4)cc3OC)nc2N1C1CCCC1` (stereo not drawn), 0.0217 µM (active).
For the molecule `C[C@]12CCC(=O)C=C1[C@@H]1C[C@@H]1[C@H]1[C@@H]3[C@@H]4C[C@@H]4[C@@]4(CCC(=O)O4)[C@@]3(C)CC[C@@H]12`, the Potency result is “inactive”.
On to `C#C[C@]1(O)CC[C@H]2[C@@H]3CCC4=CC(=O)CC[C@@H]4[C@H]3CC[C@@]21CC`, for which the Potency entry was “inactive”.
On the same count and under the same terms, next, `CN1CCN(c2ccc(OC(F)(F)F)c(Nc3ncc4c(n3)-c3c(c(C(N)=O)nn3CCO)CC4)c2)CC1`: 0.153 µM (active).
For the molecule `Cc1cnc(CNC(=O)c2c(=O)c3ccc(N4CCCN(C)CC4)nc3n3c2sc2ccccc23)cn1`, the activity change, negative = viability loss is 14.2% [at 10.7 µM] (inactive).
As for `CNC(=O)c1ccccc1Sc1ccc2c(/C=C/c3ccccn3)n[nH]c2c1`, the Potency is 19.3 µM (active).
Regarding `C[C@]12CCC(=O)C=C1CC[C@@H]1[C@@H]2[C@@H](O)C[C@@]2(C)[C@H]1CC[C@]2(O)C(=O)CO`, the Potency result was “inactive”.
On the same count and under the same terms, next, `c1nc2nc(Nc3ccc(N4CCOCC4)cc3)nc(NC3CCCCC3)c2[nH]1`: 9.43 µM (active).
Consider `COc1cc(N2CCC(N3CCN(C)CC3)CC2)ccc1Nc1ncnc(Nc2ccccc2S(=O)(=O)C(C)C)n1`, for which the Potency entry was “inactive”.
For the molecule `Cc1nc(Nc2n[nH]c3c2CN(C(=O)NC(CN(C)C)c2ccccc2)C3(C)C)c2sccc2n1` (stereo not drawn), the Potency result is “inactive”.
Regarding `NS(=O)(=O)OC[C@@H]1C[C@@H](n2ccc3c(N[C@H]4CCc5ccccc54)ncnc32)C[C@@H]1O`, the Potency entry is “inactive”.
As for `CO[C@@]12[C@H](COC(N)=O)C3=C(C(=O)C(C)=C(N)C3=O)N1C[C@@H]1N[C@@H]12`, the Potency entry was “inactive”.
On to `CNC(=O)c1nn(C)c2c1C(C)(C)Cc1cnc(Nc3ccc(N4CCN(C)CC4)cc3)nc1-2`, for which the Potency was 1.72 µM (active).
For the molecule `O=C(c1ccc(/C=C/c2n[nH]c3ccccc23)cc1)N1CCNCC1`, the Potency was 30.6 µM (active).
Same read-out and setting: with `COc1ccc(-c2nc3ccc(C4=NNC(=O)CC4C)cc3[nH]2)cc1` (stereo not drawn) the figure was 21.7 µM (active).
